Reference: the supplement of paper PMC7765376
Over roughly 1,500 compounds, “Excess HSA synergy score (sum over dose matrix of excess over highest single agent)” has its median near 43; the lowest 2% begin near -900. This is one part of a sample in which the lowest values are shown more often than they occur.

Test system: PEO-1
Assay: Excess HSA synergy score (sum over dose matrix of excess over highest single agent) (score (summed % response)); higher = less synergy / more antagonism (negative = synergy)
Conditions: 72 h, read-out: viability/apoptosis luminescence (CellTiter-Glo or Caspase3-Glo / not stated per table)
[1] = matrix design: 6x6, 5-fold dilutions (primary screen)
[2] = matrix design: 10x10, 9-step dilutions (confirmatory)

Row | SMILES | Excess HSA synergy score [1] | Excess HSA synergy score [2]
1 | C=C1CC[C@@H]2[C@](C)(CO)[C@H](O)CC[C@@]2(C)[C@@H]1C/C=C1/C(=O)OC[C@H]1O [Andrographolide] + CC[C@H](NC(=O)[C@H](C)NC)C(=O)N1C[C@@H](O)C[C@H]1Cc1c(-c2[nH]c3cc(F)ccc3c2C[C@@H]2C[C@H](O)CN2C(=O)[C@H](CC)NC(=O)[C@H](C)NC)[nH]c2cc(F)ccc12 [Birinapant] | 12.7 | 
2 | COc1cc(-c2nn([C@H]3CC[C@H](N4CCN(C(C)=O)CC4)CC3)c3ncnc(N)c23)ccc1NC(=O)c1cc2ccccc2n1C + CC[C@H](NC(=O)[C@H](C)NC)C(=O)N1C[C@@H](O)C[C@H]1Cc1c(-c2[nH]c3cc(F)ccc3c2C[C@@H]2C[C@H](O)CN2C(=O)[C@H](CC)NC(=O)[C@H](C)NC)[nH]c2cc(F)ccc12 [Birinapant] | 112 | 
3 | CO[C@@H]1[C@H](N(C)C(=O)c2ccccc2)C[C@H]2O[C@]1(C)n1c3ccccc3c3c4c(c5c6ccccc6n2c5c31)C(=O)NC4=O [Stauprimide] + CC[C@H](NC(=O)[C@H](C)NC)C(=O)N1C[C@@H](O)C[C@H]1Cc1c(-c2[nH]c3cc(F)ccc3c2C[C@@H]2C[C@H](O)CN2C(=O)[C@H](CC)NC(=O)[C@H](C)NC)[nH]c2cc(F)ccc12 [Birinapant] | 168 | 
4 | COc1ccc(OC)c(-c2nnc3ccc(-c4ccc(OC)c(O[C@@H]5CCOC5)c4)nn23)c1 + CC[C@H](NC(=O)[C@H](C)NC)C(=O)N1C[C@@H](O)C[C@H]1Cc1c(-c2[nH]c3cc(F)ccc3c2C[C@@H]2C[C@H](O)CN2C(=O)[C@H](CC)NC(=O)[C@H](C)NC)[nH]c2cc(F)ccc12 [Birinapant] | -150 | 
5 | Cc1[nH]c(/C=C2\C(=O)Nc3ccc(S(=O)(=O)Cc4c(Cl)cccc4Cl)cc32)c(C)c1C(=O)N1CCC[C@@H]1CN1CCCC1 + CC[C@H](NC(=O)[C@H](C)NC)C(=O)N1C[C@@H](O)C[C@H]1Cc1c(-c2[nH]c3cc(F)ccc3c2C[C@@H]2C[C@H](O)CN2C(=O)[C@H](CC)NC(=O)[C@H](C)NC)[nH]c2cc(F)ccc12 [Birinapant] | -132 | 
6 | NC1(c2ccc(-c3nc4ccn5c(=O)[nH]nc5c4cc3-c3ccccc3)cc2)CCC1 + CC[C@H](NC(=O)[C@H](C)NC)C(=O)N1C[C@@H](O)C[C@H]1Cc1c(-c2[nH]c3cc(F)ccc3c2C[C@@H]2C[C@H](O)CN2C(=O)[C@H](CC)NC(=O)[C@H](C)NC)[nH]c2cc(F)ccc12 [Birinapant] | 208 | 
7 | Cn1cc(CNCC2CCN(c3ncc(C(=O)NO)cn3)CC2)c2ccccc21 [Quisinostat] + CC[C@H](NC(=O)[C@H](C)NC)C(=O)N1C[C@@H](O)C[C@H]1Cc1c(-c2[nH]c3cc(F)ccc3c2C[C@@H]2C[C@H](O)CN2C(=O)[C@H](CC)NC(=O)[C@H](C)NC)[nH]c2cc(F)ccc12 [Birinapant] | -161 | -1370
8 | Nc1ccc(-c2ccc3ncc4ccc(=O)n(-c5cccc(C(F)(F)F)c5)c4c3c2)cn1 [Torin-2] + CC[C@H](NC(=O)[C@H](C)NC)C(=O)N1C[C@@H](O)C[C@H]1Cc1c(-c2[nH]c3cc(F)ccc3c2C[C@@H]2C[C@H](O)CN2C(=O)[C@H](CC)NC(=O)[C@H](C)NC)[nH]c2cc(F)ccc12 [Birinapant] | -80.4 | -999
9 | Cc1[nH]c(/C=C2\C(=O)Nc3ccc(S(=O)(=O)N(C)c4cccc(Cl)c4)cc32)c(C)c1C(=O)N1CCN(C)CC1 + CC[C@H](NC(=O)[C@H](C)NC)C(=O)N1C[C@@H](O)C[C@H]1Cc1c(-c2[nH]c3cc(F)ccc3c2C[C@@H]2C[C@H](O)CN2C(=O)[C@H](CC)NC(=O)[C@H](C)NC)[nH]c2cc(F)ccc12 [Birinapant] | -71.9 | 
10 | CCOC(=O)[C@@H](N)CCC(=O)N[C@@H](CSCc1ccccc1)C(=O)N[C@@H](C(=O)OCC)c1ccccc1 [Ezatiostat] + CC[C@H](NC(=O)[C@H](C)NC)C(=O)N1C[C@@H](O)C[C@H]1Cc1c(-c2[nH]c3cc(F)ccc3c2C[C@@H]2C[C@H](O)CN2C(=O)[C@H](CC)NC(=O)[C@H](C)NC)[nH]c2cc(F)ccc12 [Birinapant] | 49.2 | 
11 | NC(=O)c1cnc(-c2ccc(C3(N)CCC3)cc2)c(-c2ccccc2)c1 + CC[C@H](NC(=O)[C@H](C)NC)C(=O)N1C[C@@H](O)C[C@H]1Cc1c(-c2[nH]c3cc(F)ccc3c2C[C@@H]2C[C@H](O)CN2C(=O)[C@H](CC)NC(=O)[C@H](C)NC)[nH]c2cc(F)ccc12 [Birinapant] | 61.1 | 
12 | Cc1ccc(-c2ncn(-c3ccc(Nc4nccc(-c5cccc(N6CCOCC6)c5)n4)cc3)n2)cn1 + CC[C@H](NC(=O)[C@H](C)NC)C(=O)N1C[C@@H](O)C[C@H]1Cc1c(-c2[nH]c3cc(F)ccc3c2C[C@@H]2C[C@H](O)CN2C(=O)[C@H](CC)NC(=O)[C@H](C)NC)[nH]c2cc(F)ccc12 [Birinapant] | 108 | -998
13 | N#CCNC(=O)c1ccc(-c2ccnc(Nc3ccc(N4CCOCC4)cc3)n2)cc1 [Momelotinib] + CC[C@H](NC(=O)[C@H](C)NC)C(=O)N1C[C@@H](O)C[C@H]1Cc1c(-c2[nH]c3cc(F)ccc3c2C[C@@H]2C[C@H](O)CN2C(=O)[C@H](CC)NC(=O)[C@H](C)NC)[nH]c2cc(F)ccc12 [Birinapant] | -152 | 
14 | CN(C)C(=O)c1ccc(S(=O)(=O)c2ccc(NC(=O)[C@@](C)(O)C(F)(F)F)c(Cl)c2)cc1 + CC[C@H](NC(=O)[C@H](C)NC)C(=O)N1C[C@@H](O)C[C@H]1Cc1c(-c2[nH]c3cc(F)ccc3c2C[C@@H]2C[C@H](O)CN2C(=O)[C@H](CC)NC(=O)[C@H](C)NC)[nH]c2cc(F)ccc12 [Birinapant] | 50.1 | 
15 | Cc1nc(N)sc1-c1ccnc(Nc2ccc(N3CCOCC3)cc2)n1 + CC[C@H](NC(=O)[C@H](C)NC)C(=O)N1C[C@@H](O)C[C@H]1Cc1c(-c2[nH]c3cc(F)ccc3c2C[C@@H]2C[C@H](O)CN2C(=O)[C@H](CC)NC(=O)[C@H](C)NC)[nH]c2cc(F)ccc12 [Birinapant] | 9.08 | 
16 | Cc1nc(Nc2ncc(C(=O)Nc3c(C)cccc3Cl)s2)cc(N2CCN(CCO)CC2)n1 [Dasatinib] + CC[C@H](NC(=O)[C@H](C)NC)C(=O)N1C[C@@H](O)C[C@H]1Cc1c(-c2[nH]c3cc(F)ccc3c2C[C@@H]2C[C@H](O)CN2C(=O)[C@H](CC)NC(=O)[C@H](C)NC)[nH]c2cc(F)ccc12 [Birinapant] | -329 | -1400
17 | CN1CCCN(C(=O)c2cccc(-c3ccc(/C=C4/C(=O)Nc5ccc(Cl)cc54)o3)c2)CC1 + CC[C@H](NC(=O)[C@H](C)NC)C(=O)N1C[C@@H](O)C[C@H]1Cc1c(-c2[nH]c3cc(F)ccc3c2C[C@@H]2C[C@H](O)CN2C(=O)[C@H](CC)NC(=O)[C@H](C)NC)[nH]c2cc(F)ccc12 [Birinapant] | 92.9 | -1060
18 | CCC(=O)N1CCN(c2ccc(-n3c(=O)ccc4cnc5ccc(-c6cnc7ccccc7c6)cc5c43)cc2C(F)(F)F)CC1 [Torin-1] + CC[C@H](NC(=O)[C@H](C)NC)C(=O)N1C[C@@H](O)C[C@H]1Cc1c(-c2[nH]c3cc(F)ccc3c2C[C@@H]2C[C@H](O)CN2C(=O)[C@H](CC)NC(=O)[C@H](C)NC)[nH]c2cc(F)ccc12 [Birinapant] | -195 | 
19 | c1cc(-c2sc(-c3ccncc3)c(-c3ccncc3)c2-c2ccncc2)ccn1 + CC[C@H](NC(=O)[C@H](C)NC)C(=O)N1C[C@@H](O)C[C@H]1Cc1c(-c2[nH]c3cc(F)ccc3c2C[C@@H]2C[C@H](O)CN2C(=O)[C@H](CC)NC(=O)[C@H](C)NC)[nH]c2cc(F)ccc12 [Birinapant] | 153 | 
20 | Cn1cc(C[C@@H](N)C(=O)O)c2ccccc21 [Indoximod] + CC[C@H](NC(=O)[C@H](C)NC)C(=O)N1C[C@@H](O)C[C@H]1Cc1c(-c2[nH]c3cc(F)ccc3c2C[C@@H]2C[C@H](O)CN2C(=O)[C@H](CC)NC(=O)[C@H](C)NC)[nH]c2cc(F)ccc12 [Birinapant] | 168 | 
21 | COc1cc(OC)cc(-c2ccc3ncc4ccc(=O)n(-c5ccc(N6CCNCC6)c(C(F)(F)F)c5)c4c3c2)c1 + CC[C@H](NC(=O)[C@H](C)NC)C(=O)N1C[C@@H](O)C[C@H]1Cc1c(-c2[nH]c3cc(F)ccc3c2C[C@@H]2C[C@H](O)CN2C(=O)[C@H](CC)NC(=O)[C@H](C)NC)[nH]c2cc(F)ccc12 [Birinapant] | 160 | 
22 | Cc1cc(Nc2cc(N3CCN(C)CC3)nc(Sc3ccc(NC(=O)C4CC4)cc3)n2)n[nH]1 [Tozasertib] + CC[C@H](NC(=O)[C@H](C)NC)C(=O)N1C[C@@H](O)C[C@H]1Cc1c(-c2[nH]c3cc(F)ccc3c2C[C@@H]2C[C@H](O)CN2C(=O)[C@H](CC)NC(=O)[C@H](C)NC)[nH]c2cc(F)ccc12 [Birinapant] | -170 | 
23 | C=CC(=O)Nc1cccc(Sc2nc(Nc3ccc(N4CCN(C)CC4)cc3)ncc2Cl)c1 + CC[C@H](NC(=O)[C@H](C)NC)C(=O)N1C[C@@H](O)C[C@H]1Cc1c(-c2[nH]c3cc(F)ccc3c2C[C@@H]2C[C@H](O)CN2C(=O)[C@H](CC)NC(=O)[C@H](C)NC)[nH]c2cc(F)ccc12 [Birinapant] | 73.6 | 
24 | CCCS(=O)(=O)Nc1ccc(F)c(C(=O)c2c[nH]c3ncc(Cl)cc23)c1F + CC[C@H](NC(=O)[C@H](C)NC)C(=O)N1C[C@@H](O)C[C@H]1Cc1c(-c2[nH]c3cc(F)ccc3c2C[C@@H]2C[C@H](O)CN2C(=O)[C@H](CC)NC(=O)[C@H](C)NC)[nH]c2cc(F)ccc12 [Birinapant] | -164 | 
25 | O=c1cc(-c2ccccc2)oc2cc(O)cc(O)c12 [5,7-Dihydroxyflavone] + CC[C@H](NC(=O)[C@H](C)NC)C(=O)N1C[C@@H](O)C[C@H]1Cc1c(-c2[nH]c3cc(F)ccc3c2C[C@@H]2C[C@H](O)CN2C(=O)[C@H](CC)NC(=O)[C@H](C)NC)[nH]c2cc(F)ccc12 [Birinapant] | -131 | 
26 | CN1CCc2c(c3ccccc3n2Cc2ccc(C(=O)NO)cc2)C1 [Tubastatin A] + CC[C@H](NC(=O)[C@H](C)NC)C(=O)N1C[C@@H](O)C[C@H]1Cc1c(-c2[nH]c3cc(F)ccc3c2C[C@@H]2C[C@H](O)CN2C(=O)[C@H](CC)NC(=O)[C@H](C)NC)[nH]c2cc(F)ccc12 [Birinapant] | -71.8 | 
